The values that follow come from PubChem BioAssay (NCI).

Compounds without any hit were thinned out: in the full panel of roughly 83,000, 20% have a hit.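 Negative percent growth values reflect cell death: -40 means 40% of the cells present at the start died, and -100 means all died.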 The source made the active and inactive calls. How the source made its calls: active means growth percent below 10; inactive means the rest.

For one assay, the system named is M14 melanoma. Briefly: NCI-60 one-dose screen, 48 h (100 = growth as untreated, 0 = no growth, -100 = all killed). The note with it: 10 µM unless noted.
For the compound `CCCSC1=NC2C(N(CC)C(=O)N2CC)N1/N=C/C=C/c1ccccc1[N+](=O)[O-]` (stereo unspecified), the growth was 1.77% (active).
Same read-out and setting: then `COC(=O)C1=Nc2ccc(F)cc2/C1=C/c1sc(=S)[nH]c1O`, with 2.31% (active); and `O=C1c2cc(Br)ccc2Oc2cc([N+](=O)[O-])ccc2N1c1ccc(I)cc1F`, with 91.8% (inactive); and `COc1cccc(-c2nn(C)c3sc(C(=O)NCCN4CCN(c5ccccc5F)CC4)cc23)c1`, with -90.1% (active).
Turning to `O=S(=O)(c1ccccc1)n1cc2c(c1-c1ccccc1)CCc1sc(Nc3ccccc3)nc1-2`, the growth was 87.8% (inactive).
With `CN1CCN(Cc2ccc(NC(=O)c3cncc(C#Cc4nc(N)nc5[nH]ncc45)c3)cc2C(F)(F)F)CC1`, the growth was 89.4% (inactive).
The same measure, in the same setting: then `Clc1ccc(-c2nnc(COc3ccc(C4=NNC(c5ccco5)C4)cc3)o2)cc1` (stereo unspecified), with 88% (inactive).
Same read-out and setting: for `CC(=O)c1ccc(Cc2ccc(C(C)=O)s2)s1` the value was 107% (inactive); for `CCOC(=O)c1cnc2ccc(Cl)cc2c1NCCCN(C)C`, 2.88% (active).
Consider `CCN1C(=O)N(CC)C2C1NN=c1s/c(=C3\C(=O)N(CC(C)(C)C)c4ccccc43)c(=O)n12` (stereo unspecified), for which the growth is 18.3% (inactive).
Still for that read-out and setting: for `CC(=O)c1ccc2oc(=O)n(Cc3ccc(C#N)cc3)c(=O)c2c1` the value was 108% (inactive); for `O=C1/C(=C/c2cccc(O)c2)COc2ccc(O)cc21`, 85.3% (inactive); for `Nc1n[nH]c2ccc([C@@H]3Nc4ccc5[nH]ncc5c4[C@H]4[C@H]5CCC(C5)[C@H]43)cc12`, 8.3% (active).
In the case of `CN(C)c1ccc(/C=C/c2ccnc3c(O)cccc23)cc1`, the growth is -22.5% (active).
With `Cn1nc(C(C)(C)C)cc1NC(=O)Cc1ccc(/C=C2\C(=O)Nc3ccccc32)cc1`, the growth was 56.5% (inactive).
As for `Cc1c(C(=O)OCCO)cc(-c2ccc(Cl)cc2)n1-c1ccc(Cl)cc1Cl`, the growth was 55.6% (inactive).
On the same count and under the same terms, for `CCC1=C[C@]2(C3CC(=O)N(c4ccccc4)C3=O)CC(C(C)(C)C)C[C@@H]2[C@@H]2C(=O)N(c3ccccc3)C(=O)[C@H]12` (stereo partly specified) the value was 83.7% (inactive); for `Nc1ccc(-c2nn3c(CCC(=O)c4nc5ncccc5[nH]4)nnc3s2)c(O)c1`, 96.5% (inactive); for `CCCCCCc1cc2cc(-c3nc4ccccc4[nH]3)c(=Nc3ccccc3C)oc2cc1O`, 9.12% (active).
As to `COc1ccc(OC)c(N(CCN2C(=O)c3ccccc3C2=O)C(=O)CCl)c1`, the growth is 84.2% (inactive).
In the case of `COc1ccc(C)c2sc(N(Cc3cccnc3)C(=O)c3ccc(C#N)cc3)nc12`, the growth is 4.95% (active).
As to `O=C(/C=C/c1ccccn1)c1ccc(OCc2nnc(-c3ccc(Cl)cc3)o2)cc1`, the growth is 31.1% (inactive).
The same measure, in the same setting: for `COc1ccc(C2C3=C(COC3=O)N(CCO)c3cc4c(cc32)CCC4)cc1` (stereo unspecified) the value was 38% (inactive); for `CN(C)/C=C1\SC(=Nc2ccc(Cl)cc2)NC1=O`, 109% (inactive).
On to `c1ccc(CNc2nc(Nc3ccccc3)nc3ccccc23)cc1`, for which the growth was 55% (inactive).
As to `COc1ccc2c(c1)C=C1CSCC3=Cc4cc(OC)ccc4OC13O2`, the growth is 17.2% (inactive).
On the same count and under the same terms, for `COc1ccc(C(O)(CCC(C)C)C(CN2CCOCC2)c2ccc(Cl)cc2)cc1` (stereo unspecified) the value was 37.1% (inactive); for `COC(=O)[C@H]1CCCN1C(=O)[C@H]1CCCN1C(=O)[C@H](Cc1c[nH]c2ccccc12)NC(=S)Nc1cc(C(F)(F)F)cc(C(F)(F)F)c1`, 56% (inactive); for `CCn1c(Cc2ccccc2Nc2c(Cl)cccc2Cl)nnc1SCC(=O)NN1C(=O)/C(=C/c2cccc(OC)c2OC)SC1=S`, 103% (inactive).
On to `CCCC(c1nnnn1C1CCCCC1)N1CCN(C(=O)c2ccco2)CC1` (stereo unspecified), for which the growth was 30.5% (inactive).
The same measure, in the same setting: for `C1=CC2(C=C1)OC21CCC2(C=CC3(C2)OC3C2CCCCC2)CC1` (stereo unspecified) the value was 102% (inactive).
Take `O=C(NC1CCN(Cc2ccccc2)CC1)c1cc(C(=O)NC2CCN(Cc3ccccc3)CC2)cc(C(=O)NC2CCN(Cc3ccccc3)CC2)c1`: the growth was 83.2% (inactive).
On the same count and under the same terms, for `COc1cc(-c2c3c(c(Br)n2Cc2ccccc2)-c2nc(N)sc2CC3)cc(OC)c1OC` the value was 90.3% (inactive); for `NC(CCc1nc2ccccc2c(=O)[nH]1)C(=O)O` (stereo unspecified), 105% (inactive).
`Nc1no[n+]([O-])c1-c1nnc2c(n1)-c1ccccc1C2=O`: the growth was 18.9% (inactive).
The same measure, in the same setting: then `CCOc1ccc(-c2nonc2NC(=O)c2cccc(C)c2)cc1OCC`, with 71.3% (inactive); and `Cc1ccc(OCCCCCCNCCO)c(C)c1`, with -0.43% (active).

For another assay, the system named is HCT-15 colon. The assay is described as above. The following applies: 10 µM unless noted.
Take `CCCSC1=NC2C(N(CC)C(=O)N2CC)N1/N=C/C=C/c1ccccc1[N+](=O)[O-]` (stereo unspecified): the growth is 16.1% (inactive).
`COC(=O)C1=Nc2ccc(F)cc2/C1=C/c1sc(=S)[nH]c1O`: the growth is 10.7% (inactive).
As to `O=C1c2cc(Br)ccc2Oc2cc([N+](=O)[O-])ccc2N1c1ccc(I)cc1F`, the growth was 97.7% (inactive).
For the compound `COc1cccc(-c2nn(C)c3sc(C(=O)NCCN4CCN(c5ccccc5F)CC4)cc23)c1`, the growth was 29.3% (inactive).
Same read-out and setting: then `O=S(=O)(c1ccccc1)n1cc2c(c1-c1ccccc1)CCc1sc(Nc3ccccc3)nc1-2`, with 83.8% (inactive); and `CN1CCN(Cc2ccc(NC(=O)c3cncc(C#Cc4nc(N)nc5[nH]ncc45)c3)cc2C(F)(F)F)CC1`, with 97.8% (inactive).
With `Clc1ccc(-c2nnc(COc3ccc(C4=NNC(c5ccco5)C4)cc3)o2)cc1` (stereo unspecified), the growth is 58.8% (inactive).
In the case of `CC(=O)c1ccc(Cc2ccc(C(C)=O)s2)s1`, the growth is 99% (inactive).
As to `CCOC(=O)c1cnc2ccc(Cl)cc2c1NCCCN(C)C`, the growth is 26.2% (inactive).
For `CCN1C(=O)N(CC)C2C1NN=c1s/c(=C3\C(=O)N(CC(C)(C)C)c4ccccc43)c(=O)n12` (stereo unspecified), the growth is 14.2% (inactive).
On to `CC(=O)c1ccc2oc(=O)n(Cc3ccc(C#N)cc3)c(=O)c2c1`, for which the growth was 98.9% (inactive).
On the same count and under the same terms, then `O=C1/C(=C/c2cccc(O)c2)COc2ccc(O)cc21`, with 10.6% (inactive); and `O=C(Nc1nc2c(s1)CCc1c-2c(Br)n(Cc2ccccc2)c1Br)c1ccccc1`, with 81.6% (inactive).
Take `Nc1n[nH]c2ccc([C@@H]3Nc4ccc5[nH]ncc5c4[C@H]4[C@H]5CCC(C5)[C@H]43)cc12`: the growth was 16.5% (inactive).
Turning to `CN(C)c1ccc(/C=C/c2ccnc3c(O)cccc23)cc1`, the growth was 26.7% (inactive).
Take `CCOC(=O)c1cc2c(n1Cc1cccc(OC)c1)-c1oncc1CCC2`: the growth was 29.3% (inactive).
Regarding `Cn1nc(C(C)(C)C)cc1NC(=O)Cc1ccc(/C=C2\C(=O)Nc3ccccc32)cc1`, the growth was 48.4% (inactive).
With `Cc1c(C(=O)OCCO)cc(-c2ccc(Cl)cc2)n1-c1ccc(Cl)cc1Cl`, the growth is 53.6% (inactive).
Turning to `CCC1=C[C@]2(C3CC(=O)N(c4ccccc4)C3=O)CC(C(C)(C)C)C[C@@H]2[C@@H]2C(=O)N(c3ccccc3)C(=O)[C@H]12` (stereo partly specified), the growth was 87.7% (inactive).
As for `Nc1ccc(-c2nn3c(CCC(=O)c4nc5ncccc5[nH]4)nnc3s2)c(O)c1`, the growth is 95.8% (inactive).
As for `CCCCCCc1cc2cc(-c3nc4ccccc4[nH]3)c(=Nc3ccccc3C)oc2cc1O`, the growth was 31.2% (inactive).
Same read-out and setting: for `COc1ccc(OC)c(N(CCN2C(=O)c3ccccc3C2=O)C(=O)CCl)c1` the value was 80.3% (inactive); for `COc1ccc(C)c2sc(N(Cc3cccnc3)C(=O)c3ccc(C#N)cc3)nc12`, 17.5% (inactive).
Same read-out and setting: for `O=C(/C=C/c1ccccn1)c1ccc(OCc2nnc(-c3ccc(Cl)cc3)o2)cc1` the value was 18.9% (inactive); for `COc1ccc(C2C3=C(COC3=O)N(CCO)c3cc4c(cc32)CCC4)cc1` (stereo unspecified), 37.3% (inactive).
For the compound `CN(C)/C=C1\SC(=Nc2ccc(Cl)cc2)NC1=O`, the growth was 103% (inactive).
Regarding `c1ccc(CNc2nc(Nc3ccccc3)nc3ccccc23)cc1`, the growth was 72.6% (inactive).
Regarding `COc1ccc2c(c1)C=C1CSCC3=Cc4cc(OC)ccc4OC13O2`, the growth is 18.2% (inactive).
Consider `COc1ccc(C(O)(CCC(C)C)C(CN2CCOCC2)c2ccc(Cl)cc2)cc1` (stereo unspecified), for which the growth was 35.6% (inactive).
With `COC(=O)[C@H]1CCCN1C(=O)[C@H]1CCCN1C(=O)[C@H](Cc1c[nH]c2ccccc12)NC(=S)Nc1cc(C(F)(F)F)cc(C(F)(F)F)c1`, the growth was 70.4% (inactive).
Same read-out and setting: then `CCn1c(Cc2ccccc2Nc2c(Cl)cccc2Cl)nnc1SCC(=O)NN1C(=O)/C(=C/c2cccc(OC)c2OC)SC1=S`, with 99.8% (inactive); and `CCCC(c1nnnn1C1CCCCC1)N1CCN(C(=O)c2ccco2)CC1` (stereo unspecified), with 45.5% (inactive); and `C1=CC2(C=C1)OC21CCC2(C=CC3(C2)OC3C2CCCCC2)CC1` (stereo unspecified), with 101% (inactive).
In the case of `O=C(NC1CCN(Cc2ccccc2)CC1)c1cc(C(=O)NC2CCN(Cc3ccccc3)CC2)cc(C(=O)NC2CCN(Cc3ccccc3)CC2)c1`, the growth is 78.2% (inactive).
`COc1cc(-c2c3c(c(Br)n2Cc2ccccc2)-c2nc(N)sc2CC3)cc(OC)c1OC`: the growth was 85% (inactive).
The same measure, in the same setting: for `NC(CCc1nc2ccccc2c(=O)[nH]1)C(=O)O` (stereo unspecified) the value was 101% (inactive); for `Nc1no[n+]([O-])c1-c1nnc2c(n1)-c1ccccc1C2=O`, -71.4% (active).
For the compound `CCOc1ccc(-c2nonc2NC(=O)c2cccc(C)c2)cc1OCC`, the growth was 65.2% (inactive).
`Cc1ccc(OCCCCCCNCCO)c(C)c1`: the growth was 22.8% (inactive).
